Compounds with a hit are over-represented: about 2.2% of the library has one in this group of screens.
Nrf2 ARE act: qHTS of Nrf2 Activators | AREc32 ARE-luciferase reporter (MCF7-derived line), luminescence, 24 h | Potency, µM (titrated, usually from 46.1 µM), inactives show at the highest dose activation, most hits filed as activators | 410,000 tested, 0.31% active; also: potency is read from the fitted curve at half-maximal effect; % of control where 0% means no effect; nearly all actives have a fitted effect of over 65% in size
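ARE activation measured as luciferase luminescence (Steady-Glo, 30 min RT) in AREc32_Fluc cells after 24 hr compound exposure at 37 deg C, 5% CO2; cells seeded overnight at 1000/well in OPTI-MEM, 5% FBS.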
PI4K2A inh: qHTS for small molecular inhibitors of PI4K2A; purified PI4K2A, ADP-Glo luminescence, 1 h; hits give low values; activity change, negative = inhibition, % at 76.9 µM; Phosphatidylinositol 4-kinase type 2-alpha (Homo sapiens), Q9BTU6; 420,000 tested, 0.13% active; in the data active = activity change below about -50%; inconclusive = mostly about -30% to -49%;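 also: -100% = wells without enzyme as full effect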
Target sequence (Q9BTU6 whole entry, looked up): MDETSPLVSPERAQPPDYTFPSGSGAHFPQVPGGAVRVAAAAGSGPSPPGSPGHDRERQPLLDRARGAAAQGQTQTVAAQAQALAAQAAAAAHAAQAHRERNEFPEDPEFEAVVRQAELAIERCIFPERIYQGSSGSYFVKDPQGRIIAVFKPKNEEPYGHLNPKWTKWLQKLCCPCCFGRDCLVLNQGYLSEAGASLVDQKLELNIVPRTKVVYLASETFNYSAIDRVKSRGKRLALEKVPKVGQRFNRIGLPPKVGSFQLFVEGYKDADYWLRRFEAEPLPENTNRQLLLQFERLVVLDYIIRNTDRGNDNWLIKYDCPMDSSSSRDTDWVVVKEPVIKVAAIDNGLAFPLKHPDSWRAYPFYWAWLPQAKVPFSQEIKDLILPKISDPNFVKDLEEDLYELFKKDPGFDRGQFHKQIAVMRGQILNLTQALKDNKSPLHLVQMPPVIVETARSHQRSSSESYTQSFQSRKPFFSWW
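ADP-Glo luminescence measured ADP generated by PI4K2A enzyme (4 ug/mL before mixing) with 1.2 mM PI substrate (pre-mix) and 300 microM ATP (pre-mix). Tris pH7.5 buffer with MgCl2, Triton X-100; 1 h reaction at ambient temperature.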
Nrf2 inh: Nrf2 qHTS screen for inhibitors. 360,000 tested, 2.1% active. AID 504444, 2011. Potency, µM (top dose mostly 46 µM), inactives show at the highest dose activity change, negative = inhibition, usual class: inhibitors. A549 ARE-Fluc reporter, luciferase luminescence, 18-24 h; also: potency is read from the fitted curve at half-maximal effect; % is scaled to controls: 0 for no effect and ±100 for the full control effect; nearly all actives have a fitted effect of over 60% in size
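Two sequential reads on A549 ARE_Fluc cells exposed to compound for 18-24 h: a CellTiter-Fluor fluorescence read for viability, then a luciferase luminescence read for Nrf2/ARE activity.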
A549 viability: Nrf2 qHTS screen for inhibitors: counterscreen for cytotoxicity; 390,000 tested, 0.16% active; A549 ARE-Fluc cells, CellTiter-Fluor viability, 18-24 h; Potency, µM (titrated, usually from 46 µM), without a hit: at the highest dose activity change, negative = cytotoxicity, hits mostly inhibitors; AID 504648, 2011; also: potency is read from the fitted curve at half-maximal effect; % is scaled to controls: 0 for no effect and ±100 for the full control effect
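A549 ARE-Fluc cells in 5% FBS OPTI-MEM, 5000 cells/well, rested 2 h then exposed to compounds in concentration-response for 18-24 h at 37 °C. Viability by CellTiter-Fluor fluorescence (Ex 405/Em 525) after 30 min; luciferase luminescence (BugLite, 15 min, RT) read afterwards.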
miR-21 act: qHTS Assay for Modulators of miRNAs and/orActivators of miR-21. HeLa miR-21 FLuc reporter, luciferase, 48 h. Potency, µM (doses to about 38.3 µM), inactives show top-dose activity change, positive = activation, usual class: activators. 340,000 tested, under 10 active. AID 2288, 2010;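 also: % of control where 0% means no effect; miR-21 action dims this reporter so a rising signal means less miR-21 action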
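HeLa cells stably expressing CMV-driven firefly luciferase with a downstream miR-21 binding sequence, endogenously expressing miR-21, were treated with titrations (up to about 40uM final) for 48 hours at 37 degree Celsius. Luciferase luminescence was read after lysis.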
GALK inhibitor: qHTS Assay for Inhibitors of Human Galactokinase (GALK); P51570; Purified GALK, Kinase-Glo residual ATP luminescence; Potency, µM (top dose mostly 57.5 µM), for inactives: top-dose activity change, negative = inhibition, actives largely listed as inhibitors; 270,000 tested, 0.007% active; AID 1868, 2009; also: potency is read from the fitted curve at half-maximal effect; % is scaled to controls: 0 for no effect and ±100 for the full control effect
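Kinase-Glo Plus luminescence measured ATP left after a 1 h room-temperature reaction. The reaction used 5 nM GALK, 100 uM galactose and 35 uM ATP at pH 8.0 (20 mM HEPES, 5 mM MgCl2, 60 mM NaCl, 1 mM DTT, 0.01% BSA).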
An asterisk follows results filed as active; ? = inconclusive; . = no result given; [ ] = remark or other dose. Unless noted, calls follow the shape of the dose curve; as a rule, active = well fitted curve in the direction sought with a large enough effect; inconclusive = small, poorly fitted or top-dose-only effect, or another doubt; inactive = no such curve, though single readings can be large; an effect the other way counts as inactive or inconclusive.

SMILES	Nrf2 ARE act	PI4K2A inh	Nrf2 inh	A549 viability	miR-21 act	GALK inhibitor
Cc1ccc(S(=O)(=O)NCc2ccc(N3CCN(C(=O)OC(C)(C)C)CC3)cc2)cc1	0%	7	26µM*	-10%	-3%	-5%
N#Cc1cccc(NC(=O)CSc2ccccc2)c1	0%	-3	1%	11%	-22%	0%
Cc1nc(NC(=O)c2ccccc2)sc1-c1csc(NCc2ccccc2)n1	3%	-4	21µM*	-16%	0%	0%
O=C(Nc1cccc(-c2nnc(-c3ccco3)o2)c1)C(c1ccccc1)c1ccccc1	0%	-2	21µM*	-26%	-9%	4%
c1ccc(CN2CCC(Nc3ncnc4sccc34)CC2)cc1	2%	3	2%	13%	23%	0%
CC1(c2nnc(Cc3ccccc3)o2)CC(c2ccc(OC(F)(F)F)cc2)=NO1 (stereo not drawn)	1%	-1	23µM*	-12%	.	.
CCOC(=O)N1CCC(Nc2ncnc3c2cnn3-c2ccccc2)CC1	3%	3	16µM*	-11%	-15%	-1%
N#Cc1cccc(NC(=O)CSc2ccc3c4c(cccc24)C(=O)c2ccccc2-3)c1	?	4	?	26µM*	-14%	0%
O=C(CCc1ccccc1)N[C@H]1[C@@H](OC(=O)c2cnccn2)CCC[C@@]12C(=O)N(Cc1ccccc1)c1ccccc12	.	-4	.	.	.	.
CN(c1ccccc1)S(=O)(=O)c1cc(C(=O)OCC(=O)c2c(N)n(C)c(=O)n(C)c2=O)ccc1Cl	0%	2	?	4%	.	.
CC1(C)CC(=O)N(CC(=O)N2CCN(Cc3ccccc3)CC2)c2ccccc2S1(=O)=O	.	-1	.	.	.	.
COc1ccc(N2CC(C(=O)Nc3ccc(S(=O)(=O)N4CCCCC4)cc3)CC2=O)cc1 (stereo not drawn)	0%	2	21µM*	-1%	0%	3%
CCOCCCNC(=O)c1ccc(-n2c(-c3ccccc3)cc3c2CCCC3)cc1	11µM*	7	?	-6%	?	.
COc1ccc(Cl)cc1NC(=O)c1cc(C)no1	8.9µM*	-4	7%	5%	0%	.
Cc1ccc(F)cc1NC(=O)/C=C/c1ccc(S(=O)(=O)N2CCOCC2)cc1	0%	-2	16µM*	-10%	.	.
Cc1cc2c(cc1Cl)N(C(=O)Nc1ccc(Oc3cccnc3C)nc1)CC2	.	-14	.	.	.	.
Cn1c(C(=O)N2CCN(c3cccc(C(F)(F)F)c3)CC2)cc2sccc21	0%	0	26µM*	-29%	-8%	-3%
CCOc1ccc(Oc2c(Cl)c(Br)nn(Cc3cccc4ccccc34)c2=O)cc1	.	1	.	.	.	.
O=C1CCCC2=C1C1(CCCC1)N=C(Nc1nc3cc(Br)ccc3o1)N2	.	-4	0%	13%	.	.
CC(=O)OCC(=O)[C@@]1(O)CC[C@H]2[C@@H]3CCC4=CC(=O)CC[C@]4(C)[C@H]3C(=O)C[C@@]21C	0%	-5	-6%	-1%	-1%	4%
CCC(C)Nc1nc(C)nc2c1oc1ccccc12 (stereo not drawn)	4%	2	21µM*	1%	11%	5%
Nn1c(SCc2ccc([N+](=O)[O-])cc2)nnc1-c1n[nH]c2c1CCC2	.	-2	.	.	.	.
COc1ccc(C)cc1NC(=O)CSc1nnc(-c2n[nH]c3c2CCC3)n1N	.	-2	.	.	.	.
O=C(Nc1ccc(S(=O)(=O)N2CCCCC2)cc1)C1CC(=O)N(c2ccc(Cl)cc2)C1 (stereo not drawn)	1%	-8	23µM*	?	29%	-2%
O=C(NC(NC(=S)Nc1cccc(Cl)c1)C(Cl)(Cl)Cl)OCc1ccccc1 (stereo not drawn)	3%	0	16µM*	?	?	-5%
SMILES	Nrf2 ARE act	PI4K2A inh	Nrf2 inh	A549 viability	miR-21 act	GALK inhibitor
N#C/C(=C\c1cn(-c2ccccc2)nc1-c1cccnc1)c1nnc2n1CCCCC2	0%	3	21µM*	?	-3%	4%
Cc1c(CC(=O)NCCCC(=O)O)c(=O)oc2cc3c(cc12)CCC(C)(C)O3	-3%	3	18µM*	15%	?	.
CCOC(=O)N1CCN(C(=O)C[C@H]2C[C@@]3(C(=O)OC)C(=C[C@H](C(C)C)O[C@@H]3C3CC3)N(CCc3ccc(OC)c(OC)c3)C2=O)CC1	.	-1	.	.	.	.
c1ccc(-n2ncc3c(NC4CCCCCC4)ncnc32)cc1	0%	-3	?	-6%	-38%	-1%
O=C(CCCCCN1CCN(c2ccccc2-c2ccccc2)CC1)NC1CCCc2ccccc21 (stereo not drawn)	.	-4	.	.	.	.
O=C(c1cc(C2CC2)nc2ccccc12)N1N=C(C(F)F)CC1(O)C(F)F (stereo not drawn)	0%	-3	-13%	-5%	-4%	0%
O=c1c2ccccc2nc(N/N=C/c2c(O)ccc3ccccc23)n1O	5%	-2	6.5µM*	?	?	1%
Cc1cc2c(s1)c1cnn(Cc3ccc(C(F)(F)F)cc3F)c(=O)c1n2C	.	.	1%	3%	.	.
C(=N\Nc1nncc2ccccc12)/c1ccccc1	11µM*	-3	?	4%	-53%	-1%
Cc1ccc(-c2ccc(C(=O)Nc3ccccc3)o2)c2ccccc12	6%	-55*	2%	1%	-37%	.
CC1CCN(c2c(NCc3ccc(C(=O)N4CCN(C5CCCCC5)CC4)cc3)c(=O)c2=O)CC1	0%	-4	0%	0%	-8%	.
O=C(CSc1nnc(-c2cccnc2)o1)c1cc2ccccc2oc1=O	7.1µM*	0	.	-1%	-10%	-2%
CN1C(=O)C2(NCCc3c2[nH]c2ccccc32)c2ccccc21 (stereo not drawn)	3%	-3	0%	-16%	-1%	-3%
CC(=O)Nc1ccc(C=NNc2nnc(NN=Cc3ccc(NC(C)=O)cc3)c3ccccc23)cc1	3%	-5	18µM*	-6%	.	.
CCOC(=O)c1ccc(NC(=O)CCc2nc(-c3ccccc3)no2)cc1	1%	5	?	-20%	16%	4%
COc1ccc(-c2csc(NC(C)=O)n2)cc1OC	3%	1	11%	-3%	-28%	0%
Cn1c(Cc2cccs2)nnc1SCC(=O)Nc1ccc2cn[nH]c2c1	.	-1	.	.	.	.
O=C1Cc2cc(S(=O)(=O)N3CCN(c4ccc(Cl)cc4)CC3)ccc2N1	.	.	-8%[92.2 µM]	15%[92.2 µM]	.	.

Assay outcomes: PubChem BioAssay, National Center for Advancing Translational Sciences (NCATS)
